Consider 39 compounds from PubChem BioAssay (NCI).

SMILES strings stand for the structures. The panel holds about 79,000 compounds, 15% with a hit somewhere; the sample as a whole holds those more often. Unmarked numbers belong to inactive results. Active and inactive are the calls of the source. No stated cut-off is given here; in the data, active means growth inhibition above about 70%; inactive means the rest.

The nature of the test: NCI Yeast Anticancer Drug Screen. Data for the rad50EPP+ strain (AID 151).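 Further: 0% = growth of vehicle-treated control cultures.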 The settings on record: S. cerevisiae rad50 mutant strain, at 100.0 µM, hits give high values. Put shortly: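 Read-out is yeast growth inhibition relative to vehicle; cells used were the rad50EPP+ strain.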
For `CCCc1cc(C(=O)OCC)cc(CCC)c1O`, the growth inhibition was 25%. For the compound `CC(C)[N+]([O-])(CCCNc1c2ccccc2nc2cccc([N+](=O)[O-])c12)C(C)C`, the growth inhibition is 97% (active). In the case of `COc1cc2c3c(cccc3c1)C(=O)N(CCN(C)C)C2=O` it was 78% (active); in that of `NC(=O)NN=C(CS)CS`, 29%. In the case of `Cc1ccc(NC(=O)/C(Cl)=C(\Cl)C(=O)O)cc1C` it was 99% (active); in that of `CCN(CC)CC[n+]1ccc2c(C)c3[nH]c4ccc(O)cc4c3c(C)c2c1`, 91% (active); in that of `CC(CC(C)(C)[N+](C)(C)C)[N+](C)(C)C` (centres undefined), -1%. In the case of `COc1ccc(OC)c2cc3ccccc3cc12` it was 60%; in that of `Nc1ncncc1C(C1=C(O)COC1=O)C1=C(O)COC1=O`, 2%; in that of `CSC1=NNC(SC)=NN1`, 98% (active). In the case of `Cc1c(Cl)ccc2c1S(=O)(=O)c1cccc(Cl)c1-2`, the growth inhibition was -17%. For the compound `[O-][n+]1c2ccc(O)cc2nc2ccc(Cl)cc21`, the growth inhibition was 56%. In the case of `COc1ccc2ccc3ccccc3c2c1C=O` it was 25%. As for `Nc1ccc2c(c1)C(=O)c1cccc(N)c1C2=O`, the figure is 92% (active).

Regarding `O=C(c1ccc(Cl)cc1Cl)C(Cl)Cl`, the growth inhibition is 96% (active). Regarding `COc1cc(C(=O)/C=C/c2ccccc2O)ccc1O`, the growth inhibition was 98% (active).

Take `O=Cc1cccc2ccc3ccccc3c12`: the growth inhibition was 95% (active). As for `O=C(Nc1ccc(Cl)cc1)OCC#CCCl`, the figure is 98% (active); as for `Cn1ccnc1Oc1ccc(Cl)cc1`, 37%; as for `c1ccc2c(c1)C(=NCCCN1CCCCCC1)c1cccn1-2`, 63%.

Take `C/C(=N\O)C1CC2C=C(C#N)C1N(Cc1ccccc1)C2` (centres undefined): the growth inhibition is 19%. As for `O=[N+]([O-])C(=C(Sc1ccccc1)Sc1ccccc1)C(Cl)=C(Cl)Cl`, the figure is 48%. As for `CCCCCCCCCC/C=C\C(=O)O`, the figure is 75% (active); as for `COc1ccc(N=C2C(=O)Nc3ccc(Br)cc32)cc1`, -20%.

Regarding `COc1ccccc1C(=O)OCC1CCCN2CCCCC12` (centres undefined), the growth inhibition is 98% (active). On to `CC(C)(Br)C(=O)/C=C/c1ccc(Cl)c(Cl)c1`, for which the growth inhibition was 3%. In the case of `Nc1ccccc1CC(O)C(=O)O` (centres undefined) it was 4%; in that of `CC(=O)N/N=C/C(C)(C)C(C)(C)/C=N/NC(C)=O`, 71% (active); in that of `CN(C)c1nc2sc3c(c2c(=O)o1)CCCC3`, 22%.

On to `CC(C)OC(=O)Oc1ccccc1OC(=O)OC(C)C`, for which the growth inhibition is 2%. As for `Cc1ccc(N)c(S)c1`, the figure is 91% (active); as for `O=C(O)c1ccccc1NC(=S)c1ccccc1`, 83% (active). As for `COC(=O)c1ccc(NCC2=CC(=O)C=CC2=O)cc1O`, the figure is 92% (active); as for `NC(N)=N/N=C\c1c2ccccc2cc2ccccc12`, 23%; as for `COC(=O)CSSCc1ccc([N+](=O)[O-])cc1`, 98% (active). `CCS(=O)(=O)c1ccc(/C=C/C=N/NC(=S)NCC(C)C)cc1`: the growth inhibition was -9%. In the case of `N#CC(C(=O)Nc1ccccc1)C1=C(Cl)C(=O)c2ccccc2C1=O` (centres undefined), the growth inhibition was 96% (active). As for `C[C@H](CCC(=O)NN)[C@H]1CC[C@H]2[C@@H]3CC[C@@H]4C[C@H](O)CC[C@]4(C)[C@H]3CC[C@]12C`, the figure is 18%; as for `CC[n+]1ccc2c(C)c3[nH]c4ccc(O)cc4c3c(C)c2c1`, 90% (active).
